Results on 40 compounds are retold here after PubChem BioAssay AID1745845 (National Center for Advancing Translational Sciences (NCATS), 2022).

Screen size: about 360,000 compounds; about 2,600 (0.72%) were called active. Where a call stands in place of a potency, no number is given. Inconclusive results (about 5%) are left out. The sample holds actives, similar compounds and a random draw of the others, so the mix is not that of the screen. Calls come from the whole dose curve; as a rule, active = well fitted inhibition curve with a large enough effect; inconclusive = small, poorly fitted or top-dose-only effect; inactive = no such curve, though single readings can be large or run the other way.
Potency is the fitted concentration of half-maximal effect.

A short description of the experiment: Primary qHTS for Inhibitors of ATXN expression. Note: nearly all actives have a fitted effect of over 55% in size. The following applies: HEK-293 ATXN2-luciferase reporter, luminescence, 24 h; series mostly up to 57 µM. An excerpt: University of Utah School of Medicine, Salt Lake City, Utah
Spinocerebellar ataxia type 2 (SCA2) is a multisystem neurodegenerative disease caused by a dominantly acting mutation leading to expansion of a polyQ domain in the ataxin-2 protein (ATXN2). SCA2 patients develop progressive ataxia and later lose function in other neuronal systems. Prominent parkinsonian signs develop in some patients. Like many neurodegenerative disorders, no symptomatic or disease-modifying treatments are known.
The primary objective of the proposed research is to identify compounds inhibiting ATXN2 expression and to test them for efficacy in SCA2 mouse models. We have developed a cell-based assay paired with an in vivo mouse model using identical luciferase expression constructs. This approach takes advantage of an ATXN2-luciferase transgene, with the luciferase gene flanked by the upstream and downstream portions of the ATXN2 gene. Here we describe a 5-7 dose quantitative high thoroughput screen (qHTS) for compounds lowering ATXN2 expression. We screened the NIH Molecular Libraries Small Molecule Repository (MLSMR) and NCGC's mechanistically annotated (MIPE) and drug repurposing (NPC) collections of compounds for lowering expression of an ATXN2-luciferase reporter in HEK-293 cells. The assay is a multiplexed cell viability assay to ensure target reduction in the absence of cytotoxicity. Secondary qHTS assays included a CMV-luciferase reporter expressed in HEK-293 cells as well as a biochemical assay using recombinant luciferase to detect inhibitors of the reporter enzyme. Compounds that inhibit ATXN2 expression but is not cytotoxic were selected for confirmatory and secondary screens.
PROTOCOL TABLE (as described by Inglese J, Shamu CE and Guy RK. 2007)
SEQUENCE No. (e.g., 1, 2, 3, etc.); […] (e.g., Cells, Incubation, Reagent, etc.); VALUE; DESCRIPTION.
1; Cells; 4 uL; white, solid bottom, 1536-well Greiner assay plate.
2; Incubation; 2 hr; 37 degree C in 5% humidified CO2.
3; Compounds; 23 nL; Kalypsis pintool (Wako USA) equipped with a 1536-well pin head.
4; Incubation; 24 hr; 37 degree C in 5% humidified CO2.
5; Reagent; 1 uL; Gly-Phe-7-Amino-4-trifluoromethylcoumarin.
6; Incubation; 30 min; 37 degree C in 5% humidified CO2.
7; Detection; Fluorescence; ViewLux plate reader (PerkinElmer).
8; Reagent; 3 uL; SteadyGlo luciferase solution (Promega).
9; Incubation; 5 min; room temperature.
10; Detection; Luminescence; ViewLux plate reader (PerkinElmer).
NOTES (numbers refer to Sequence numbers above)
1. S2 cells expressing ATXN2-luciferase reporter were suspended in phenol-red free DMEM and dispensed in assay plates using a Multidrop Combi dispenser (Thermo Fisher Scientific).
2. Assay plates were incubated. Evaporation was prevented by covering assay plates with metal lids containing holes to allow gas diffusion.
3. Compounds were added in a dose response manner with the final concentrations of 57, 11.4, 2.28, 0.46, 0.091, 0.018, 0.0037 uM. Vehicle-only plates, with DMSO being pin-transferred to columns 5-48, were inserted uniformly at the beginning and the end of each library to monitor and record any shifts in assay performance.
5. 125 uM Gly-Phe-7-Amino-4-trifluoromethylcoumarin (MP Biomedicals) working concentration was used at a final concentration of 25 uM.
7. To assess cell viability; the assay plates were read using the ViewLux high-throughput CCD imager (PerkinElmer), wherein single end-point fluorescence measurement was acquired (excitation 405/10; emission 540/25 nm).
8. Detection reagent SteadyGlo Luciferase (Promega) was added to the assay plate.
10. Luminescence is then measured on the ViewLux imager equipped with a clear emission filter using a 2 sec exposure. All screening operations were performed on a fully integrated robotic system (Kalypsys) containing one RX-130 and two RX-90 anthropomorphic robotic arms (Staubli).
[…]
In the case of `S=C(NCCc1ccccc1)N1Cc2cc(N3CCOCC3)ccc2-n2nncc2C1`, the Potency entry was “inactive”.
For the compound `O=C(NCC1=C(c2ccc3ccccc3c2)C[C@@H]2CC[C@H]1N2Cc1ccco1)c1cccs1`, the Potency entry is “inactive”.
To `O=C(O)COc1ccccc1/C=C1\C(=O)NC(=O)N(CCC2=CCCCC2)C1=O` belongs “inactive”; to `Cc1cccc(Cn2cccc(C(=O)Nc3ccc4c(c3)OCCO4)c2=O)c1`, “inactive”; to `CC(C)=C[C@@H]1[C@@H](C(=O)OCc2coc(Cc3ccccc3)c2)C1(C)C`, “inactive”.
To `O=P(OC1=CCCCC1)(c1ccccc1)c1ccccc1` belongs “inactive”; to `CC1N=C(N)OC1c1ccccc1` (stereo not given), “inactive”; to `CC(Cc1ccccc1)NC=O` (stereo not given), “inactive”.
To `COC(=O)C1=C(c2ccc(OCc3ccccc3)cc2)C[C@@H]2CC[C@H]1N2C(=O)NCc1ccc(Cl)cc1` belongs “inactive”; to `CC(=O)NC(=O)NC(C)Cc1ccccc1` (stereo not given), “inactive”; to `O=c1[nH]c2ccccc2n1C1CCN(C(c2ccccc2)c2nnnn2Cc2ccccc2)CC1` (stereo not given), 25.1 µM (active).
In the case of `COC(=O)C1=C(c2ccc(OCc3ccccc3)cc2)C[C@@H]2CC[C@H]1N2C(=O)NCc1cccc(F)c1`, the Potency entry was “inactive”.
To `NCCc1ccc(S(=O)(=O)F)cc1` belongs “inactive”; to `CCCCC1C(=O)NC(=O)N(C2CCCCC2)C1=O` (stereo not given), “inactive”.
`CCOC(=O)[C@]12Cc3ccccc3[C@H]1N(C1CCCCC1)C(=O)c1cc(OC)ccc12`: the Potency is 7.94 µM (active).
`O=S(=O)(O)C(F)(F)C(F)(F)C(F)(F)C(F)(F)F`: the Potency entry was “inactive”.
On to `Oc1ccc2c3c1OC1[C@H](O)CC[C@@]4(O)[C@@H](C2)N(CC2CC2)CC[C@]314` (stereo not given in full), for which the Potency entry is “inactive”.
As for `CC(=Cc1csc(C)n1)[C@@H]1C[C@H]2O[C@]2(C)CCC[C@H](C)[C@@H](O)[C@@H](C)C(=O)C(C)(C)[C@@H](O)CC(=O)O1`, the entry is “inactive”.
Turning to `O=C1NC(=O)N(c2ccc(F)cc2)C(=O)/C1=C/c1ccc2c(c1)CCCN2Cc1ccccc1`, the Potency entry was “inactive”.
Consider `C[C@]12CC[C@H](O)C[C@H]1CC[C@@H]1C2CC[C@]2(C)[C@@H](C3=CC(=O)OC3)[C@@H](O)C[C@]12O` (stereo not given in full), for which the Potency was 2 µM (active).
As for `CO[C@]12CC[C@@]3(C[C@@H]1[C@](C)(O)C(C)(C)C)[C@@H]1Cc4ccc(O)c5c4[C@@]3(CCN1CC1CC1)[C@H]2O5`, the figure is 35.5 µM (active); as for `CC(Cc1ccccc1)NCCC(c1ccccc1)c1ccccc1` (stereo not given), 28.2 µM (active).
For `O=C(N/N=C/c1ccc([N+](=O)[O-])o1)c1cc([N+](=O)[O-])cc([N+](=O)[O-])c1O`, the Potency result is “inactive”.
To `COC(=O)CN(CCCl)P1(=O)OCCCN1CCCl` (stereo not given) belongs “inactive”; to `C[C@]12CCC3C(CC[C@H]4C[C@@H](O)CC[C@]34C)C1CC[C@@H]2O` (stereo not given in full), “inactive”.
To `CCC(C)(O)C(=O)OC1C(=O)OC2CC3C(C)=CC(=O)C(O)C3(C)C3C4(O)OCC23C1C(C)C4O` (stereo not given) belongs 0.168 µM (active); to `COC1C(O)C(C)OC(OC2CCC3(C=O)C(CCC4C3CCC3(C)C(C5=CC(=O)OC5)CCC43O)C2)C1O` (stereo not given), “inactive”.
As for `CCOC(=O)[C@]12Cc3cc(OC)ccc3[C@H]1N(C(C)C)C(=O)c1ccccc12`, the figure is 17.8 µM (active); as for `CNC(=S)N/N=C1\C2CN3CCN(C2)CC1(c1ccccc1)C3`, “inactive”.
In the case of `O=c1[nH]c2ccccc2n1C1CCN(C(c2ccnc3ccccc23)c2nnnn2Cc2ccccc2)CC1` (stereo not given), the Potency result was “inactive”.
As for `CC1=C(C(=O)O)N2C(=O)[C@@H](N)[C@H]2SC1`, the entry is “inactive”; as for `O=C(NC1CCCCC1)N1Cc2cc(N3CCCCC3)ccc2-n2nncc2C1`, “inactive”; as for `COc1cc(C(=O)N2Cc3ccc(Br)cc3-n3nncc3C2)cc(OC)c1OC`, “inactive”.
For the compound `CCCOC(=O)c1cncn1C(C)c1ccccc1` (stereo not given), the Potency result is “inactive”.
To `Cc1ncsc1CCCl` belongs “inactive”; to `CC[N+]1(CCOC(=O)C(O)(c2ccccc2)c2ccccc2)CCCCC1`, “inactive”.
To `CSCCC(c1nnnn1C(C)(C)C)N1CCC(n2c(=O)[nH]c3ccccc32)CC1` (stereo not given) belongs “inactive”; to `O=C1NC(=O)N(CCc2ccc(F)cc2)C(=O)/C1=C/C=C/c1ccccc1`, 10 µM (active); to `CCCn1c(C(=O)c2ccccc2OC)nc2ccccc21`, “inactive”.
As for `COc1cccc(C(c2nnnn2-c2ccc3c(c2)OCCO3)N2CCC3(CC2)C(=O)NCN3c2ccccc2)c1OC` (stereo not given), the entry is “inactive”.
